# The source made the active and inactive calls.
# Experiment: basal S. cerevisiae growth modulation, no modifier, primary screen, OD600, strain BY4716, 24 h, basal condition (AID 1173)
# Conditions: OD600, 24 h, higher = more signal, called active from +8 up or from −8 down
row,Compound,z-score
1,C=CCC(OC(C)=O)[C@@H]1[C@@H](N(Cc2ccc(-c3ccccc3)cc2)C(=O)c2cccc3ccccc23)c2cc(OCCCO)ccc2N1C(=O)c1ccc(-c2ccccc2)cc1 (some centres undefined),-0.467 (inactive)
2,COc1cc(NN2C(C(O)c3ccco3)C=CC3C(=O)N(c4ccccc4)C(=O)C32)cc(OC)c1OC (centres undefined),1.58 (inactive)
3,CC(C)[Si]1(C(C)C)O[C@@H](c2ccccc2)c2cc(-c3ccc(-c4ccc(Cl)c(Cl)c4)o3)nc(-c3ccccc3)c21,-1.38 (inactive)
4,CCOC(=O)C[C@H]1[C@H](OC(=O)c2ccc(C(=O)c3ccccc3)cc2)[C@@H](NC(=O)c2ccc3ccccc3n2)c2cc(OCCCO)ccc2N1C(=O)c1ccccc1,0.854 (inactive)
5,CC(C)C(O)C1C=CC2C(=O)NC(=O)C2N1Nc1ccc(Cl)cc1Cl (centres undefined),-9.69 (active)
6,COc1ccc(C#Cc2ccc3c(c2)[C@]2(C(=O)N3)[C@H](C(=O)Nc3nc4ccccc4s3)[C@H]3C(=O)O[C@H](c4ccccc4)[C@H](c4ccccc4)N3[C@@H]2c2ccc(O)cc2)cc1,0.0338 (inactive)
7,COC(=O)[C@@]1(Cc2ccccc2)N=C(c2ccc(OCCCO)cc2)O[C@H]1c1ccccc1,-2.46 (inactive)
8,[N-]=[N+]=Nc1ccccc1[C@H]1OC(c2ccc(OCCCO)cc2)=N[C@@]1(CCS(=O)(=O)c1ccccc1)C(N)=O,-1.06 (inactive)
9,O=C1C[C@@](C(=O)NC2CC2)(c2ccc([N+](=O)[O-])cc2)[C@@H](c2ccc(CO)cc2I)N1C1CCCCC1,-0.466 (inactive)

# From PubChem BioAssay
